Calls of active or inactive are those of the source. How the source made its calls: active means hit-call score of the fitted dose curve at least 0.9, where 1 is the maximum; inactive means score below 0.9.

The text below walks through data of PubChem BioAssay (EPA / NIEHS).

Experiment [1] concerns the target Bile acid receptor (Homo sapiens) (UniProt Q96RI1). The experiment is described as follows: ATG_IR1_CIS: Attagene CIS-FACTORIAL HepG2 Assay for human Nuclear Receptor Subfamily 1 Group H Member 4 (NR1H4), IR1 submotif (AID 2282946). As to conditions: IR1 reporter transcription, actives raise or lower the signal. The method in brief: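 HepG2 cells transiently transfected with multiplexed cis-element reporter units read endogenous transcription factor activity. After 24 h compound exposure, reporter mRNA was quantified by RT-PCR, fluorescent labelling, HpaI digestion and capillary electrophoresis; bidirectional fitting versus DMSO baseline.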

Experiment [2] can be described thus: ATG_GRE_CIS: Attagene CIS-FACTORIAL HepG2 Assay for human Glucocorticoid Response Elements (GRE) (AID 2282947). To be noted: HepG2 GRE cis-reporter, Attagene multiplex mRNA; actives raise or lower the signal. The gist of the method:
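Reporter transcripts read by RT-PCR with capillary electrophoresis fluorescence after a 24 h chemical exposure of HepG2 cells transiently transfected with multiple cis-element reporter units. Gain or loss fitted against DMSO.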

The nature of experiment [3]: ATG_ISRE_CIS: Attagene CIS-FACTORIAL HepG2 Assay for human Interferon Regulatory Factor 1 (IRF1) binding to an Interferon-Stimulated Response Element (ISRE) (AID 2282948). To be noted: HepG2 ISRE cis-reporter (Attagene), mRNA transcription readout; actives raise or lower the signal. The gist of the method: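 Read-out: fluorescent RT-PCR products resolved by capillary electrophoresis, reporting endogenous transcription factor activity via ISRE-driven reporter mRNA in transfected HepG2 cells dosed for 24 h; gain or loss fitted relative to DMSO.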

Experiment [4] in a line: ATG_M_32_CIS: Attagene CIS-FACTORIAL HepG2 Assay for M32 Transcription Factor (Internal Marker) (AID 2282949).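 Further: background control marker of the multiplexed CIS panel rather than a real target.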 As to conditions: HepG2 Attagene cis-factorial M32 reporter, mRNA; actives raise or lower the signal. The method in brief:
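HepG2 human liver cells transiently transfected with cis-promoter-driven multiple reporter transcription units, dosed 24 h. Reporter mRNA quantified by RT-PCR, FAM-labelled primer extension, HpaI digest and capillary electrophoresis; bidirectional fit versus DMSO baseline.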

For experiment [5], the target named is Hypoxia-inducible factor 1-alpha (Homo sapiens) (UniProt Q16665). Kind of experiment: ATG_HIF1a_CIS: Attagene CIS-FACTORIAL HepG2 Assay for human Hypoxia Inducible Factor 1 (HIF1A) (AID 2282951). As to conditions: HepG2 Attagene cis-factorial HIF1a reporter transcription; actives raise or lower the signal. The method in brief: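 HepG2 cells transiently transfected with multiplexed cis-promoter reporter units; reporter mRNA read 24 h after dosing by RT-PCR, 6-FAM primer-extension labelling, HpaI digestion and capillary electrophoresis. Bidirectional fit versus DMSO baseline.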

In experiment [6] the target is Hepatocyte nuclear factor 6 (Homo sapiens) (UniProt Q9UBC0). Kind of experiment: ATG_HNF6_CIS: Attagene CIS-FACTORIAL HepG2 Assay for human Hepatocyte Nuclear Factor 6 (HNF6) (AID 2282952). To be noted: HepG2 Attagene cis-factorial HNF6 reporter transcription; actives raise or lower the signal. The method in brief: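 Readout: fluorescent reporter-transcript fragments resolved by capillary electrophoresis after RT-PCR, reflecting endogenous factor activity in transfected HepG2. Exposure 24 h. Gain or loss of signal fitted bidirectionally against DMSO.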

Experiment [7] addresses Heat shock factor protein 1 (Homo sapiens) (UniProt Q00613). Kind of experiment: ATG_HSE_CIS: Attagene CIS-FACTORIAL HepG2 Assay for human Heat Shock Transcription Factor 1 (HSE) (AID 2282953). As to conditions: HepG2 HSE cis-reporter, Attagene RNA transcription; actives raise or lower the signal. The gist of the method: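 After a 24 h incubation with test chemical, transfected HepG2 cells were harvested for RNA; reporter transcripts were measured by RT-PCR and capillary electrophoresis. Values reflect gain or loss of signal relative to DMSO.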

A short description of experiment [8]: ATG_MRE_CIS: Attagene CIS-FACTORIAL HepG2 Assay for human Metal Responsive Element (MRE) (AID 2282954). To be noted: HepG2 MRE cis-reporter transcription, Attagene multiplex; actives raise or lower the signal. The method in brief: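 Endogenous MRE-dependent transcription read as reporter mRNA in transiently transfected human HepG2 cells at 24 h. RNA reverse-transcribed, PCR-amplified, labelled and resolved by capillary electrophoresis; gain or loss relative to DMSO.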

A short description of experiment [9]: ATG_PBREM_CIS: Attagene CIS-FACTORIAL HepG2 Assay for human Phenobarbital-responsive Enhancer Module (PBREM) (AID 2282955). As to conditions: HepG2 PBREM cis-reporter, Attagene multiplexed transcription; actives raise or lower the signal. The gist of the method:
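HepG2 cells transiently transfected with multiple cis-regulated reporter transcription units; endogenous factor activity at the PBREM element measured as reporter mRNA 24 h after dosing, via RT-PCR and capillary electrophoresis of fluorescent fragments; bidirectional fitting versus DMSO.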

For experiment [10], the target named is Paired box protein Pax-6 (Homo sapiens) (UniProt P26367). The experiment is described as follows: ATG_Pax6_CIS: Attagene CIS-FACTORIAL HepG2 Assay for human Paired Box 6 (PAX6) (AID 2282956). As to conditions: HepG2 CIS-FACTORIAL PAX6 reporter transcription, RNA readout; actives raise or lower the signal. The gist of the method: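 Readout: reporter transcript fluorescence after RT-PCR and capillary electrophoresis. Cells: HepG2, transiently transfected with cis-regulated MRTUs. Exposure 24 h. Gain or loss of signal fitted bidirectionally relative to DMSO.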

The nature of experiment [11]: ATG_PXRE_CIS: Attagene CIS-FACTORIAL HepG2 Assay for human Pregnane X Receptor Element (PXRE) (AID 2282957). As to conditions: HepG2 Attagene CIS-FACTORIAL PXRE reporter, mRNA; actives raise or lower the signal. The method in brief: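 Read-out: fluorescence of reporter-specific RT-PCR products resolved by capillary electrophoresis, fitted bidirectionally relative to DMSO. Human HepG2 liver cells carried transfected cis-promoter reporter units and were exposed to chemicals for 24 h.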

The nature of experiment [12]: ATG_RORE_CIS: Attagene CIS-FACTORIAL HepG2 Assay for human RAR-related Orphan Receptor Element (RORE) (AID 2282959). To be noted: HepG2 Attagene cis-factorial RORE reporter, mRNA; actives raise or lower the signal. The method in brief: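 HepG2 cells transiently transfected with multiple cis-element reporter transcription units, exposed to chemical for 24 h. Reporter mRNA quantified by RT-PCR, 6-FAM primer-extension labeling, HpaI digestion and capillary electrophoresis; bidirectional fit versus DMSO baseline.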

Experiment [13] in a line: ATG_Sox_CIS: Attagene CIS-FACTORIAL HepG2 Assay for human SRY-box transcription factor (SOX) (AID 2282960). As to conditions: HepG2 Attagene cis-factorial SOX reporter, mRNA; actives raise or lower the signal. The gist of the method: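 HepG2 cells transiently transfected with cis-element-driven multiple reporter transcription units, dosed 24 h; reporter mRNA measured by RT-PCR, FAM labelling, HpaI digestion and capillary electrophoresis. Bidirectional fit versus DMSO baseline.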

The target in experiment [14] is Transcription factor Sp1 (Homo sapiens) (UniProt P08047). The experiment is described as follows: ATG_Sp1_CIS: Attagene CIS-FACTORIAL HepG2 Assay for human Specificity Protein 1 (Sp1) (AID 2282961). To be noted: HepG2 Sp1 cis-reporter transcription, actives raise or lower the signal. The gist of the method: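 HepG2 cells transiently transfected with multiple reporter transcription units driven by cis-regulatory elements; Sp1-responsive reporter mRNA measured 24 h after dosing by RT-PCR and capillary electrophoresis fluorescence, fitted bidirectionally against DMSO baseline.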

A short description of experiment [15]: ATG_SREBP_CIS: Attagene CIS-FACTORIAL HepG2 Assay for human Sterol Regulatory Element Binding (SREBP) (AID 2282962). As to conditions: HepG2 Attagene cis-factorial SREBP reporter, mRNA; actives raise or lower the signal. The method in brief: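 Readout: fluorescent reporter-transcript peaks resolved by capillary electrophoresis after RT-PCR. Cells were human HepG2 carrying transfected cis-promoter reporter constructs, dosed for 24 h. Gain or loss of signal was fitted against DMSO controls.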

The target of experiment [16] is Signal transducer and activator of transcription 3 (Homo sapiens) (UniProt P40763). The experiment is described as follows: ATG_STAT3_CIS: Attagene CIS-FACTORIAL HepG2 Assay for human Signal Transducer and Activator of Transcription 3 (STAT3) (AID 2282963). As to conditions: HepG2, Attagene cis-factorial STAT3 reporter transcription; actives raise or lower the signal. The gist of the method:
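Readout is reporter transcript quantified by RT-PCR and capillary electrophoresis, with 6-FAM primer extension and HpaI digestion. Total RNA is taken 24 h after dosing transiently transfected HepG2 carrying cis-regulated reporter units. Bidirectional fit against DMSO.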

Experiment [17] is described as follows: ATG_TA_CIS: Attagene CIS-FACTORIAL HepG2 Assay for human TA Basal Promoter (AID 2282964). As to conditions: HepG2 Attagene CIS-factorial TA basal promoter reporter; actives raise or lower the signal. The gist of the method:
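Multiplexed mRNA reporter assay, HepG2, 24 h. Reporter cDNA amplified, 6-FAM primer-extended, HpaI-cut, CE-sized; DMSO = negative control and baseline.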

A short description of experiment [18]: ATG_TCF_b_cat_CIS: Attagene CIS-FACTORIAL HepG2 Assay for human T-Cell-Factor with beta-catenin (TCF/b-cat) (AID 2282965). As to conditions: HepG2 TCF/beta-catenin cis-reporter transcription, actives raise or lower the signal. The method in brief: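 Endogenous TCF/LEF activity read as reporter transcript level via RT-PCR and capillary electrophoresis fluorescence in transfected HepG2, 24 h exposure; gain or loss of signal fitted against DMSO controls.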

Experiment [19] in a line: ATG_PPRE_CIS: Attagene CIS-FACTORIAL HepG2 Assay for human Peroxisome Proliferator-activated Response Element (PPRE) (AID 2282958). As to conditions: HepG2 PPRE cis-element reporter, Attagene transcription factor profiling; actives raise or lower the signal. The method in brief: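 HepG2 cells transiently transfected with multiplexed cis-element reporter units measure endogenous transcription factor activity. After 24 h compound exposure, reporter mRNA is quantified by RT-PCR, 6-FAM labeling, HpaI digestion and capillary electrophoresis; bidirectional fits are made against DMSO baseline.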

Experiment [20] can be described thus: ATG_M_06_CIS: Attagene CIS-FACTORIAL HepG2 Assay for M06 Transcription Factor (Internal Marker) (AID 2282950). To be noted: HepG2 Attagene CIS-FACTORIAL M06 internal marker reporter; actives raise or lower the signal. The method in brief:
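Fluorescence-labelled RT-PCR products from cis-promoter reporter units, cut with HpaI and resolved by capillary electrophoresis, give the signal. Cells are human HepG2, dosed for 24 h. Serves as background control, fitted relative to DMSO.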

Chain of Signal transducer and activator of transcription 3 (Homo sapiens) (P40763 whole entry, looked up): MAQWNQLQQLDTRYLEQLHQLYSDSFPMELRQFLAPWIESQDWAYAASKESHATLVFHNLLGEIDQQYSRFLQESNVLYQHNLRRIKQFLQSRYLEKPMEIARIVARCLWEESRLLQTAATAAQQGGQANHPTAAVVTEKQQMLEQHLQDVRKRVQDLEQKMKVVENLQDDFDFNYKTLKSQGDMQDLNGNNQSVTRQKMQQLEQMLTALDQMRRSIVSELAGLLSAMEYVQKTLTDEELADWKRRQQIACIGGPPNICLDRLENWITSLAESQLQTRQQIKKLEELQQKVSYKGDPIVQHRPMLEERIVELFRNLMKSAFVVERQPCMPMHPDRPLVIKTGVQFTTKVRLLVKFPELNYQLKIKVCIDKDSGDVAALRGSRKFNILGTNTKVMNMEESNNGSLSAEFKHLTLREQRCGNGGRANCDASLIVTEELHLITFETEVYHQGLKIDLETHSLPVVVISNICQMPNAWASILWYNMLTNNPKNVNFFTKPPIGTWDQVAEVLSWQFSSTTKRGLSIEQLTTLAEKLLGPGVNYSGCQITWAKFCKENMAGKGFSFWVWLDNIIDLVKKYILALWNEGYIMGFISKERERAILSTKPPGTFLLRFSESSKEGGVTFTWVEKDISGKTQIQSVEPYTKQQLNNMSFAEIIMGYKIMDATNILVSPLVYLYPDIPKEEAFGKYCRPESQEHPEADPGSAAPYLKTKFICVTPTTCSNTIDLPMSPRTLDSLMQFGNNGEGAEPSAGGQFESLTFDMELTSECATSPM
Chain of Bile acid receptor (Homo sapiens) (Q96RI1 whole entry, looked up): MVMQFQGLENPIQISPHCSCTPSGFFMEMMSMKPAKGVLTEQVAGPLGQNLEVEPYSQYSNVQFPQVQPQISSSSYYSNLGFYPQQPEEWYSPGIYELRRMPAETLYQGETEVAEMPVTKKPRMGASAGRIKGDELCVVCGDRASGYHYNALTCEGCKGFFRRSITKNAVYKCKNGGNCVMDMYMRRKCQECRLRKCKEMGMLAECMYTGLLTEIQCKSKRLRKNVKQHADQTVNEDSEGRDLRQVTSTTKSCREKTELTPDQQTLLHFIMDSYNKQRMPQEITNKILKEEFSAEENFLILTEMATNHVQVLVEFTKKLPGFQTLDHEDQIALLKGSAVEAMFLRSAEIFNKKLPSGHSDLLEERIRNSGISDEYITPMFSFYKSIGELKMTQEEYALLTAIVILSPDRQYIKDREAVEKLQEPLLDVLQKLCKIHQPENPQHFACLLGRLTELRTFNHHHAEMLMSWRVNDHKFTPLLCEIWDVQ
Chain of Transcription factor Sp1 (Homo sapiens) (P08047 whole entry, looked up): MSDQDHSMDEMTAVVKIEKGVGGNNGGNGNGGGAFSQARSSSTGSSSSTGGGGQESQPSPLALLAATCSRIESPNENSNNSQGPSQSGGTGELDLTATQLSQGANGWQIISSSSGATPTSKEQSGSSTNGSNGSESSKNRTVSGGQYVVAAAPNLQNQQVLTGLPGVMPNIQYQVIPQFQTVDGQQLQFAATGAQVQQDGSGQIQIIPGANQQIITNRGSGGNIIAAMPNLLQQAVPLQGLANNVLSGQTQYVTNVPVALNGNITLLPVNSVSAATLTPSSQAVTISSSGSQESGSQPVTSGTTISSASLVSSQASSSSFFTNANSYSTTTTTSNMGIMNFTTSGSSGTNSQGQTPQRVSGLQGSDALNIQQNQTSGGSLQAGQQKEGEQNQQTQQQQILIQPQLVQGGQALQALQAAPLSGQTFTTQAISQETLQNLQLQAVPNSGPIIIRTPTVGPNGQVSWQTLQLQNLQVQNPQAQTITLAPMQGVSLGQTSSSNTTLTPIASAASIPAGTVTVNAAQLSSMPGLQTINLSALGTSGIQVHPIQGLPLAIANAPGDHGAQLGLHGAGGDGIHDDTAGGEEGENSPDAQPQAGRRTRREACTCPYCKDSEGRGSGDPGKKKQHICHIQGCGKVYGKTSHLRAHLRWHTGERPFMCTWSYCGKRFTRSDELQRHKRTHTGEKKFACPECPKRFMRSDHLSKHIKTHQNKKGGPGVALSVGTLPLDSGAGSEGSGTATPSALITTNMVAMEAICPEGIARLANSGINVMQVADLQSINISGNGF
Chain of Paired box protein Pax-6 (Homo sapiens) (P26367 whole entry, looked up): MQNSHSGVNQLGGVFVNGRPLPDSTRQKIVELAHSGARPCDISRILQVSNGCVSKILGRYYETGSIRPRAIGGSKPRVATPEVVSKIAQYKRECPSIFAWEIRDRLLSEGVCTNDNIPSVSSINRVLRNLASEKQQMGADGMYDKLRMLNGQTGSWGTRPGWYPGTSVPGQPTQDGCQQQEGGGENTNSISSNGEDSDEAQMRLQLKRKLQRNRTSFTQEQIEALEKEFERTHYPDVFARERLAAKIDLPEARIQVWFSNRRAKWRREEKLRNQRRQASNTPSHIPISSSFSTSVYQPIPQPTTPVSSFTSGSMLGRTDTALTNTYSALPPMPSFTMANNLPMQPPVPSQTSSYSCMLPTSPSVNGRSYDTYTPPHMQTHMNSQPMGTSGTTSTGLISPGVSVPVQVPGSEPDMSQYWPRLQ
Chain of Hypoxia-inducible factor 1-alpha (Homo sapiens) (Q16665 whole entry, looked up): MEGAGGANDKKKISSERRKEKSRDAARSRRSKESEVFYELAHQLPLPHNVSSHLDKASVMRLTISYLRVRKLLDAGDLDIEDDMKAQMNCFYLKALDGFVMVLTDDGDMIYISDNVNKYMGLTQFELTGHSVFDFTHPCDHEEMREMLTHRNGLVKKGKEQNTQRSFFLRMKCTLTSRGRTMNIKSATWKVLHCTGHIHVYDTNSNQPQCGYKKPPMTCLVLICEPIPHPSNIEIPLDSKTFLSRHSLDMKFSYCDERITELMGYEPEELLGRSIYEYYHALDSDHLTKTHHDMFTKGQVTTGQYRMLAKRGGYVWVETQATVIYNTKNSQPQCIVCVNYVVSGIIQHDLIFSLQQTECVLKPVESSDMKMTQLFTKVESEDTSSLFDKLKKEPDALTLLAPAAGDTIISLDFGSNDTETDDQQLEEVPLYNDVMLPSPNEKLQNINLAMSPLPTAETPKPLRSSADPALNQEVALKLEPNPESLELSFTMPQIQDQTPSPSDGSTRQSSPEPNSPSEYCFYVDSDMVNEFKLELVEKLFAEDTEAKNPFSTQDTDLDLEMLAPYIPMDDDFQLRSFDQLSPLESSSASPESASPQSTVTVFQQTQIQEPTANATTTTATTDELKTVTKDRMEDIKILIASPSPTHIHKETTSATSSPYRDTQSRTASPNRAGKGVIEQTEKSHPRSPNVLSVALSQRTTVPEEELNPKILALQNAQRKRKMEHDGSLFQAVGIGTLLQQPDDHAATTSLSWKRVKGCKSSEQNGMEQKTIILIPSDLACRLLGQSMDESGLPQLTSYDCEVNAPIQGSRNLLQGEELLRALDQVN
Chain of Heat shock factor protein 1 (Homo sapiens) (Q00613 whole entry, looked up): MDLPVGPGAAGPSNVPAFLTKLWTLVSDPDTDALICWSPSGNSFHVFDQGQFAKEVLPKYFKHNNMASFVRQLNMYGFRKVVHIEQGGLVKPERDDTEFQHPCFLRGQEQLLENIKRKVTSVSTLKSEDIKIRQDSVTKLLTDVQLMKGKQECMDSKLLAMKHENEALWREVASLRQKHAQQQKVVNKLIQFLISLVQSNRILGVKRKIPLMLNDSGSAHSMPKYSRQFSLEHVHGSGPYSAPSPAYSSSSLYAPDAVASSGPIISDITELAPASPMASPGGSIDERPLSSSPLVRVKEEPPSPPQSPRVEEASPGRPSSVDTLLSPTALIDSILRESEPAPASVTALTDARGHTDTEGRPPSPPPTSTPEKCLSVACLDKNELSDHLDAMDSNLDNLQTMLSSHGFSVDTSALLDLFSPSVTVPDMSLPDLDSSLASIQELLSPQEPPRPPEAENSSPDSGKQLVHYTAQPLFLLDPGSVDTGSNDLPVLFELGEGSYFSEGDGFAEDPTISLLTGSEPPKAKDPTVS
Chain of Hepatocyte nuclear factor 6 (Homo sapiens) (Q9UBC0 whole entry, looked up, the tested form may be a part): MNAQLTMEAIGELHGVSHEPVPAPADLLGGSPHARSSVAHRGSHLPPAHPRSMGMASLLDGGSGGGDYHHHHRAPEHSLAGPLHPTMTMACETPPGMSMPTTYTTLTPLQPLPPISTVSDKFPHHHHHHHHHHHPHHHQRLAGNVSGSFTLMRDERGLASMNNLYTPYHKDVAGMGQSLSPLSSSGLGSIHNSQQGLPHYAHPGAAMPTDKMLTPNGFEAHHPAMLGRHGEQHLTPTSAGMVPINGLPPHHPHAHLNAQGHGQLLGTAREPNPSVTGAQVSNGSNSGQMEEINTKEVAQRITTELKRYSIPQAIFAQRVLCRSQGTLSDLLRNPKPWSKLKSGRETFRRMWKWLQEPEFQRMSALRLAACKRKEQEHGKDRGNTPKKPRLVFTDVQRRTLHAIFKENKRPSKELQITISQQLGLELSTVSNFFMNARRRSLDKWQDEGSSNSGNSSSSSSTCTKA

For `NNC(=O)c1cccc(C(=O)NN)c1`, the compound was called inactive in experiment [1], in experiment [2], in experiment [3], in experiment [4], in experiment [5] and in [6]. Moreover, the compound was called inactive in experiment [7], in experiment [8], in [9], in experiment [10], in experiment [11] and in experiment [12]. Besides, the call in experiment [13], in experiment [14], in experiment [15], in experiment [16], in experiment [17] and in experiment [18] was inactive.
Broadly, the AC50 is the concentration giving half of the maximal activity seen. As to `CC(C)C(=O)C(C)C`, the compound was classed as inactive in experiment [1], in [2], in experiment [3], in experiment [4], in experiment [5] and in experiment [6]. Besides, the result in [8], in experiment [9], in experiment [11], in experiment [19], in experiment [14] and in experiment [15] was inactive. For the same compound, the call in [16] and in [17] was inactive. Moreover, the values for the half-maximal activity concentration (AC50) in experiment [7], in experiment [10] and in experiment [13] were 68.7 µM (active), 42.4 µM (active) and 19.5 µM (active), respectively.
Take `O=C1CCCCCN1SSN1CCCCCC1=O`: the result in [1], in experiment [4], in experiment [20], in experiment [5], in experiment [6] and in experiment [9] was inactive. Moreover, the outcome in experiment [11], in experiment [19], in [12], in experiment [16], in experiment [17] and in experiment [18] was inactive. The concentration at half-maximal activity (AC50) in experiment [3] was 167 µM (active); in experiment [7], 133 µM (active); in experiment [8], 165 µM (active); in [10], 156 µM (active); in [13], 183 µM (active); in experiment [14], 167 µM (active). In experiment [15], the AC50 was 161 µM (active).
On to `CC(C)=CCC/C(C)=C\C#N`, for which the compound was classed as inactive in experiment [1], in [2], in experiment [4], in experiment [20], in [6] and in experiment [7]. Besides, the compound was called inactive in experiment [8], in experiment [9], in [10], in experiment [12], in experiment [13] and in [14]. Further, the call in [15], in experiment [16] and in experiment [17] was inactive. The AC50 in [11] was 28.1 µM (active).
